TRHR PAM = qHTS for Small Molecule Agonists and Allosteric Enhancers of Human TRH Receptor: Primary Screen for Enhancers. Thyrotropin-releasing hormone receptor (Homo sapiens), P34981. TRHR cells, fluo-8 calcium fluorescence, EC20 TRH enhancement. enhancement, % at 2 µM. 360,000 compounds, 0.66% hits. AID 493056, 2011; in the data active = enhancement above about 30%; also: 0% is about no effect
Target sequence (P34981 whole entry, looked up): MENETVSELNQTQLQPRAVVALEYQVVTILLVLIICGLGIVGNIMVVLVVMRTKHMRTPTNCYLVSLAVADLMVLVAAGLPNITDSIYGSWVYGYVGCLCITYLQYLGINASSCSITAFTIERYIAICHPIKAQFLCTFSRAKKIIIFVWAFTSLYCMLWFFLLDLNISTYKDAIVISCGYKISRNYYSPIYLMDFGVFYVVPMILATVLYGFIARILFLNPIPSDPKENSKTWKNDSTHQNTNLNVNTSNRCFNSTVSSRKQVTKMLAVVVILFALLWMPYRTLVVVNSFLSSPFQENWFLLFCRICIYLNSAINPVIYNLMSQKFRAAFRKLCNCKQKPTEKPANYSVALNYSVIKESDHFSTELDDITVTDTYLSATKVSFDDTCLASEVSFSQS
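Enhancer read-out: after compound pinning and an initial kinetic agonist-mode read, an EC20 of TRH (10 nM final) was injected and fluo-8 calcium signal (Ex 480/Em 530) followed at 1 s/cycle for 100 cycles in TRHR-expressing cells.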
D1 agonist = Allosteric Agonists of the Human D1 Dopamine Receptor: qHTS; 360,000 compounds, 1% hits; HEK293 T-REx D1 cells, calcium flux, agonist mode; D(1A) dopamine receptor (Homo sapiens), P21728; activation, % at 2 µM; AID 504660, 2011; also: 0% is about no effect
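Agonism was scored from calcium flux recorded over 180 s (1 read/s) after pintool compound addition, following a 10-cycle baseline. Cells were inducible force-coupled HEK293 TREx D1, plated overnight at 30 C and loaded with no-wash calcium dye.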
D1 PAM = Potentiators of Human D1 Dopamine Receptor: qHTS | D(1A) dopamine receptor (Homo sapiens), P21728 | HEK293 TREx D1 cells, calcium flux, dopamine EC20 potentiation | potentiation, % at 10 µM | 360,000 compounds, 0.036% hits; in the data active = potentiation above about 30%; also: 0% is about no effect
D1 antag = Antagonist of Human D 1 Dopamine Receptor: qHTS | 360,000 compounds, 3.2% hits | D(1A) dopamine receptor (Homo sapiens), P21728 | HEK293 TREx D1 cells, calcium flux, dopamine EC80; hits give low values | AID 504652, 2011 | activity change, negative = inhibition, % at 10 µM; in the data active = activity change below about -30%; also: % is scaled to controls: 0 for no effect and ±100 for the full control effect
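Using tetracycline-induced force-coupled D1 Hek293 cells and a calcium dye, signals were followed for 180 s after compound, then for 180 s after EC80 dopamine, to detect inhibitors.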
TRHR ag = qHTS for Small Molecule Agonists and Allosteric Enhancers of Human TRH Receptor: Primary Screen for Agonists | TRHR cells, calcium flux fluo-8, FDSS agonist mode | activation, % at 2 µM | 360,000 compounds, 0.18% hits; also: 0% is about no effect
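In this calcium-flux screen, cells bearing human TRHR are dye-loaded with fluo-8, baselined for 10 cycles, then exposed to library compounds; positive kinetic calcium responses during the agonist phase mark hits, with TRH as control.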
* marks the source's active call; other numbers are inactive results; · = no result given; ! = a repeat was not active. Sampled rows, rich in hits. Any-hit rate of the full collection: about 4.7%. Rule as the data show it, unless noted: active = activation above about 30%; inactive = the rest.

SMILES | TRHR PAM | D1 agonist | D1 PAM | D1 antag | TRHR ag
Cc1occc1C(=O)NC1CCCc2ccccc21 (stereo unspecified) | 7.4 | 4.6 | 0.4 | -17.2 | -0.8
CCOC(=O)c1ccc(NC(=O)N2CCc3ccccc32)cc1 | -3.4 | 1.5 | -1.6 | -2.4 | -0.2
CCOc1ccc(C2c3c(oc4ccccc4c3=O)C(=O)N2c2nnc(C)s2)cc1OC (stereo unspecified) | -0.4 | -0.3 | -5.8 | -14.5 | 0.5
COc1ccc(-c2nc(SCC(=O)Nc3ccc4c(c3)OCCO4)c(-c3ccc(F)cc3)[nH]2)cc1OC | 0.7 | 1.7 | -4.9 | -14.2 | -0.8
CC(CCN1CCOCC1)c1ccccc1 (stereo unspecified) | 16.8 | 0.9 | -3.7 | 8.2 | 0.8
C=CCNC(=O)CSc1cc([N+](=O)[O-])cc(S(=O)(=O)Cc2ccccc2)c1 | -4.5 | 7.0 | 7.2 | 2.5 | -0.6
Cc1nn(-c2ccc(N3CCOCC3)nn2)c(C)c1CCC(=O)NCc1ccc(F)cc1 | 33.9*! | 4.5 | -3.3 | 2.0 | 0.1
COC(=S)Nc1cccc(C(F)(F)F)c1 | -3.3 | -0.2 | -2.5 | -7.5 | -2.5
CCc1ccc(C2=NN(C(=O)OC)C(O)(C(F)(F)F)C2)cc1 (stereo unspecified) | -2.4 | 1.9 | -7.0 | -0.4 | -0.4
COc1ccccc1N=Nc1ccc(O)c2ncccc12 | 7.5 | 0.3 | 4.3 | 10.5 | -0.7
COc1ccc(C)cc1NC(=O)C(=O)NCC(c1cccnc1)N1CCc2ccccc21 (stereo unspecified) | -4.5 | 0.7 | -2.5 | 6.3 | -0.3
CC(C)CNC(=S)N1CCC(c2nc(-c3ccc(F)cc3)no2)CC1 | -6.4 | 19.4 | -7.8 | -34.5* | -0.2
CC(O)CN(C)CC/C=C1/c2ccccc2CSc2ccccc21 (stereo unspecified) | -0.6 | 30.3* | -10.8 | -71.5* | 2.4
CCOC(=O)c1cn[nH]c1NC(=S)Nc1ccc(OC)cc1 | -0.9 | 9.8 | 1.1 | -39.4* | -1.5
C/C(=N\O)C(C)(C)Nc1ccccc1F | 3.9 | 1.0 | -0.5 | -3.8 | -0.2
Cc1ccc(NS(=O)(=O)c2ccc(C)c(NC(=O)COc3ccccc3)c2)c(C)c1 | 0.6 | -1.8 | -11.3 | -46.1* | -1.3
Cn1nc(C(=O)Nc2cccc(C(F)(F)F)c2)c2ccccc2c1=O | -4.1 | 4.3 | -6.3 | -9.9 | -1.1
CCOC(=O)CCP(=O)(O)C(O)c1ccc(OC)cc1 (stereo unspecified) | -1.0 | 0.7 | -3.3 | -1.0 | 1.5
CC(=O)Nc1ccc(S(=O)(=O)N(Cc2ccccc2)Cc2ccccc2)cc1 | -6.5 | -0.5 | -0.9 | -24.4 | -0.9
COc1ccc(NC(=O)CC2SC(=NCC3CCCO3)NC2=O)cc1 (stereo unspecified) | -6.4 | 3.1 | -10.8 | -46.9* | 0.0
Cc1ccc(Oc2ccccc2NC(=O)CSCC(=O)Nc2cc(C)on2)cc1 | 25.0 | 24.1 | 0.3 | 0.0 | -0.3
Cc1ccc(NC(=O)CSCC(=O)NC2(C)CCS(=O)(=O)C2)cc1 (stereo unspecified) | 5.2 | 4.0 | · | -40.1* | -0.3
c1ccc2[nH]c(CSc3nc4ccccc4o3)nc2c1 | 7.5 | 32.7* | -2.6 | -3.1 | 0.2
CC(C)C(=O)NC(=S)Nc1ccc(S(=O)(=O)N(C)Cc2ccccc2)cc1 | 6.0 | 1.7 | -11.3 | -34.6* | -0.5
CCSc1nc(-c2ccccc2)nc2c1Cc1c(CO)cnc(C)c1O2 | -0.4 | -0.7 | 2.9 | 3.0 | 0.3
CCCOC(=O)c1ccc(NC(=O)c2ccc(Br)o2)cc1 | -0.9 | 8.1 | -5.6 | -32.0* | 0.3
C/C(=N\NC(=O)C(O)c1ccccc1)c1ccc(Br)s1 (stereo unspecified) | 37.5* | 3.8 | -0.4 | 4.8 | -0.4
CC(NC(=O)Nc1cccc(Cl)c1)C(c1cccs1)N1CCCC1 (stereo unspecified) | -0.2 | 112.7* | -4.0 | 34.1 | 0.6
CCCOc1ccc(/C=C2\SC(N)=NC2=O)cc1OC | -20.1 | 0.2 | -13.9 | -42.4* | 0.1

Screening results: PubChem BioAssay, National Center for Advancing Translational Sciences (NCATS)
